# Data as given in the supplement of paper PMC9135407.
# “And” between values parts separate entries of the source, which are not always exact repeats. Equal values may be shown once. Where a name gives a salt, the structure may show the parent alone. Screen size: about 5,800 compounds; about 620 (11%) showed activity. The full list was thinned out, with actives kept by preference. A number with no mark means an inactive call.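 How the source made its calls: active = score above a cut-off or among the top three wells of a plate; in these data no inactive exceeds 0.85.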
# System: primary human hepatic stellate cells (donor 1)
# Test: scaled lipid accumulation score (0 = DMSO-like, 1 = nortriptyline-like); higher = stronger HSC inactivation (lipid re-accumulation), active = hit call of the paper
# Conditions: 48 h
# [1] = library stock concentration: 1 mM
# [2] = library stock concentration: 10 mM
# [3] = library stock concentration: 3.33 mM
# [4] = library stock concentration: 5.3 mM
# [5] = library stock concentration: 80 uM
# [6] = library stock concentration: 400 uM
# [7] = library stock concentration: 2 mM
# [8] = library stock concentration: 6.4 mM
smiles,measurement,setting,value
Nc1nc(=S)c2ncn([C@@H]3O[C@H](CO)[C@@H](O)[C@H]3O)c2[nH]1 [Thioguanosine],scaled lipid accumulation score,,0.076
CCCCC[C@H](O)/C=C/[C@@H]1[C@H](CCCCCCC(=O)O)[C@@H](O)C[C@H]1O [8-iso Prostaglandin F1.alpha.],scaled lipid accumulation score,[1],≤ 0
CCCCC/C=C\C/C=C\C/C=C\CCCCC(=O)O [Gamma-linolenic acid (18:3 n-6)],scaled lipid accumulation score,[1],0.024
CCCCC/C=C\C/C=C\C/C=C\CCCCC(=O)O [.gamma.-Linolenic Acid],scaled lipid accumulation score,[1],0.011
Cl.Clc1ccc(CCCOCCCN2CCCCC2)cc1,scaled lipid accumulation score,[2],1.05 (active)
OCCOCCN1CCN(C(c2ccccc2)c2ccc(Cl)cc2)CC1 (stereo not drawn) [Hydroxyzine dihydrochloride],scaled lipid accumulation score,,0.453
OCCOCCN1CCN(C(c2ccccc2)c2ccc(Cl)cc2)CC1 (stereo not drawn) [Hydroxyzine pamoate],scaled lipid accumulation score,library stock concentration: 2.6 mM,0.044
same,scaled lipid accumulation score,[2],0.142
OC(CCCN1CCCCC1)(c1ccccc1)c1ccccc1 [Diphenidol HCl],scaled lipid accumulation score,[3],≤ 0
same,scaled lipid accumulation score,[2],0.007
OCCOCCN1CCN(C(c2ccccc2)c2ccc(Cl)cc2)CC1 (stereo not drawn) [Hydroxyzine 2HCl],scaled lipid accumulation score,[3],0.1
same,scaled lipid accumulation score,[2],0.631
OC(CCCN1CCCCC1)(c1ccccc1)c1ccccc1 [Diphenidol hydrochloride],scaled lipid accumulation score,,0.315
CCCCC[C@H](O)/C=C/[C@@H]1[C@@H](C/C=C\CCCC(=O)NCCO)[C@@H](O)C[C@H]1O [Prostaglandin F2.alpha. Ethanolamide],scaled lipid accumulation score,[1],≤ 0
Nc1ncnc2c1ncn2[C@@H]1O[C@H](CO)C[C@@H]1O [3'-deoxydenosine],scaled lipid accumulation score,[2],≤ 0
CC(C)(C)NCC(O)c1ccc(O)c(CO)c1 (racemic) [Albuterol (+/-)],scaled lipid accumulation score,[2],0.068
CO/N=C(\C(=O)N[C@@H]1C(=O)N2C(C(=O)O)=C(CSc3nnnn3C)CS[C@H]12)c1csc(N)n1,scaled lipid accumulation score,[2],≤ 0
CC(C)=CCCC(C)(OC1OC(COC2OCC(O)C(O)C2O)C(O)C(O)C1O)C1CCC2(C)C1C(O)CC1C3(C)CCC(OC4OC(CO)C(O)C(O)C4O)C(C)(C)C3CCC12C (stereo not drawn) [Gynostemma Extract],scaled lipid accumulation score,[3],0.01
same,scaled lipid accumulation score,[2],≤ 0
O=C(CCCN1CCC(O)(c2cccc(C(F)(F)F)c2)CC1)c1ccc(F)cc1 [Trifluperidol 2HCl],scaled lipid accumulation score,library stock concentration: 4.9 mM,0.327
O=C(CCCN1CCC(O)(c2ccc(Cl)cc2)CC1)c1ccc(F)cc1 [Haloperidol HCl],scaled lipid accumulation score,[4],0.419
O=C(CCCN1CCC(O)(c2ccc(Cl)cc2)CC1)c1ccc(F)cc1 [Haloperidol hydrochloride],scaled lipid accumulation score,[2],0.78
O=C(CCCN1CCC(O)(c2ccc(Br)cc2)CC1)c1ccc(F)cc1 [Bromperidol],scaled lipid accumulation score,,0.632
same,scaled lipid accumulation score,library stock concentration: 4.8 mM,0.429
Cl.O=C(CCCN1CCC(O)(c2cccc(C(F)(F)F)c2)CC1)c1ccc(F)cc1 [Trifluperidol hydrochloride],scaled lipid accumulation score,[2],0.88 (active)
O=C(CCCN1CCC(O)(c2ccc(Cl)cc2)CC1)c1ccc(F)cc1 [Haloperidol] [listing 1 of 2 here],scaled lipid accumulation score,,0.589
same,scaled lipid accumulation score,[3],0.302
same,scaled lipid accumulation score,[4],0.447
same,scaled lipid accumulation score,[2],0.787 and 0.814 and 0.297
NC(=O)C1(N2CCCCC2)CCN(CCCC(=O)c2ccc(F)cc2)CC1,scaled lipid accumulation score,[2],≤ 0
O=C(CCCN1CCC(O)(c2ccc(Cl)cc2)CC1)c1ccc(F)cc1 [Haloperidol] [listing 2 of 2 here],scaled lipid accumulation score,[2],1.12 (active)
COc1ccc(C2(CNC(=O)c3ccc(NC(=O)c4ccco4)cc3)CCOCC2)cc1,scaled lipid accumulation score,[5],≤ 0
same,scaled lipid accumulation score,[6],≤ 0
same,scaled lipid accumulation score,[7],≤ 0
same,scaled lipid accumulation score,[2],≤ 0
CCCCC[C@H](O)/C=C/[C@@H]1[C@@H](C/C=C\CCCCO)[C@@H](O)C[C@H]1O [Prostaglandin F2.alpha. Alcohol],scaled lipid accumulation score,[1],≤ 0
"CCCn1c(=O)c2[nH]c(-c3ccc(S(=O)(=O)O)cc3)nc2n(CCC)c1=O [1,3-Dipropyl-8-p-sulfophenylxanthine]",scaled lipid accumulation score,[2],0.108
CC1=C(C(=O)OC(C)C)C(c2cccc([N+](=O)[O-])c2)C(C(=O)OC2CN(C(c3ccccc3)c3ccccc3)C2)=C(N)N1 (stereo not drawn) [Azelnidipine],scaled lipid accumulation score,[3],0.061
same,scaled lipid accumulation score,[2],0.189
O=C(CCC/C=C\C[C@@H]1[C@@H](/C=C/[C@@H](O)CCc2ccccc2)[C@H](O)C[C@@H]1O)NC(CO)CO [17-phenyl trinor Prostaglandin F2.alpha. serinol amide],scaled lipid accumulation score,[1],0.062
COc1cc(NC(=O)c2ccccn2)ccc1Cl,scaled lipid accumulation score,[3],≤ 0
same,scaled lipid accumulation score,[2],≤ 0
COc1ccc(NC(=O)c2cc(OCCCN(C)C)nn2Cc2ccccc2)cc1.Cl [CFM 1571 hydrochloride],scaled lipid accumulation score,[2],1.11 (active)
COCCOc1nc(-c2ccc(Cl)c(Cl)c2)n(-c2ccc(NC(=O)CCl)cc2)n1 [MI-2 (MALT1 inhibitor)],scaled lipid accumulation score,[3],0.584
same,scaled lipid accumulation score,[2],0.62
O=C(O)CCC/C=C\CC1C(O)CC(O)C1/C=C/C(O)COc1cccc(Cl)c1 (stereo not drawn) [Cloprostenol],scaled lipid accumulation score,[1],≤ -0.021
O=C(O)CCC/C=C\CC1C(O)CC(O)C1/C=C/C(O)COc1cccc(Cl)c1 (stereo not drawn),scaled lipid accumulation score,[2],≤ -0.001
CC1CC(OC(=O)C(O)c2ccccc2)CC(C)(C)N1C (stereo not drawn) [Eucatropine hydrochloride],scaled lipid accumulation score,,≤ 0
same,scaled lipid accumulation score,library stock concentration: 6.1 mM,≤ -0.001
same,scaled lipid accumulation score,[2],≤ 0
CC1O[C@H](O[C@]2(O[C@H]3CC[C@@]4(C)C(=CC[C@H]5[C@@H]6C[C@H]7[C@H]([C@H](C)[C@H]8CC[C@H](C)CN87)[C@@]6(C)CC[C@@H]54)C3)C[C@@H](O[C@@H]3OC(CO)[C@@H](O)[C@@H](O)C3O)[C@@H](O)C(CO)O2)C(O)[C@@H](O)[C@H]1O (stereo partly drawn) [Solanine alpha],scaled lipid accumulation score,,≤ 0
CNC(=C[N+](=O)[O-])NCCSCc1ccc(CN(C)C)o1 [Ranitidine hydrochloride],scaled lipid accumulation score,,≤ 0
same,scaled lipid accumulation score,[2],≤ 0 and ≤ -0.006
Cc1ccc(NC(=O)NCCSCc2ccc(CN(C)C)o2)cc1Cl,scaled lipid accumulation score,[2],0.931 (active)
CNC(=C[N+](=O)[O-])NCCSCc1ccc(CN(C)C)o1 [Ranitidine],scaled lipid accumulation score,[3],≤ 0
same,scaled lipid accumulation score,[8],≤ 0
same,scaled lipid accumulation score,[2],0.049 and ≤ 0
CNC(=C[N+](=O)[O-])NCCSCc1ccc(CN(C)C)o1 [Ranitidine HCl],scaled lipid accumulation score,[8],≤ 0
CN(C)C/C=C/C(=O)Nc1ccc(C(=O)Nc2cccc(Nc3nccc(-c4cccnc4)n3)c2)cc1,scaled lipid accumulation score,[2],1.15 (active)
Cc1cc(NC(=O)c2cccc(NC(=O)C=CCN(C)C)c2)ccc1Nc1nccc(-c2cccnc2)n1,scaled lipid accumulation score,[3],1.08 (active)
same,scaled lipid accumulation score,[2],1.02 (active)
CN(C)C/C=C/C(=O)Nc1cccc(Nc2ncc3c(n2)N(C)c2ccccc2C(=O)N3C)c1,scaled lipid accumulation score,[5],≤ -0.009
same,scaled lipid accumulation score,[6],0.1
same,scaled lipid accumulation score,[7],0.846
same,scaled lipid accumulation score,[2],0.566
CN(C)C/C=C/C(=O)Nc1ccc(C(=O)Nc2cccc(Nc3ncc(Cl)c(-c4c[nH]c5ccccc45)n3)c2)cc1,scaled lipid accumulation score,[5],0.587
same,scaled lipid accumulation score,[6],0.669
same,scaled lipid accumulation score,[7],0.638
same,scaled lipid accumulation score,[2],0.41
C[C@@H]1CC2C3C[C@H](F)C4=CC(=O)C=C[C@]4(C)[C@@]3(F)[C@@H](O)C[C@]2(C)[C@@]1(O)C(=O)COC(=O)C(C)(C)C (stereo partly drawn) [Flumethazone pivalate],scaled lipid accumulation score,library stock concentration: 4 mM,0.012
same,scaled lipid accumulation score,[2],≤ 0
"c1ccc2c(-c3ccncc3)c[nH]c2c1 [Rho Kinase Inhibitor III, Rockout]",scaled lipid accumulation score,[3],≤ 0
COc1ccc(-c2ccc3cc(C(=O)O)ccc3c2)cc1C12CC3CC(CC(C3)C1)C2,scaled lipid accumulation score,[2],0.008
COc1ccc(-c2ccc3cc(C(=O)O)ccc3c2)cc1C12CC3CC(CC(C3)C1)C2 [Adapalene],scaled lipid accumulation score,[3],≤ 0
same,scaled lipid accumulation score,[2],≤ 0
COc1cc(-c2cc(-c3cccc(O)c3)cnc2N)cc(OC)c1OC,scaled lipid accumulation score,[3],≤ -0.009
same,scaled lipid accumulation score,[2],≤ 0
"CC(=O)NC(CC(=O)O)C(=O)O (racemic) [Aspartic acid, N-acetyl (R,S)]",scaled lipid accumulation score,,0.182
Cl.N/C(=N\C(=O)c1nc(Cl)c(N)nc1N)NCc1ccccc1 [Benzamil hydrochloride],scaled lipid accumulation score,[2],1.09 (active)
Cl.N/C(=N\Cc1ccccc1)NC(=O)c1nc(Cl)c(N)nc1N,scaled lipid accumulation score,library stock concentration: 14 mM,1.1 (active)
N/C(=N\C(=O)c1nc(Cl)c(N)nc1N)NCc1ccccc1 [Benzamil hydrochloride],scaled lipid accumulation score,,0.168
NC(=O)NC(=O)Cc1ccccc1 [Phenacemide],scaled lipid accumulation score,[2],≤ 0
N/C(=N\C(=O)c1nc(Cl)c(N)nc1N)NCc1ccccc1 [Benzamil],scaled lipid accumulation score,library stock concentration: 6.3 mM,0.287
Cl.N/C(=N\C(=O)c1nc(Cl)c(N)nc1N)NCc1ccc(Cl)cc1Cl,scaled lipid accumulation score,library stock concentration: 11.8 mM,0.876 (active)
N[C@H](Cc1ccccc1)C(=O)O [D-phenylalanine],scaled lipid accumulation score,[2],≤ -0.022
"CCCCC/C=C\CCCC/C=C\C/C=C\CCCC(=O)O [5(Z),8(Z),14(Z)-Eicosatrienoic Acid]",scaled lipid accumulation score,[1],≤ 0
CCCCC[C@H](O)/C=C/[C@@H]1[C@H](C/C=C\CCCC(=O)O)[C@@H](O)C[C@H]1O [8-iso Prostaglandin F2.alpha.],scaled lipid accumulation score,[1],≤ 0
CC(C)(C)n1nc(-c2cccc3ccccc23)c2c(N)ncnc21 [1-Naphthyl PP1],scaled lipid accumulation score,[2],0.016
